Reference: PubChem BioAssay (NCI)
This is part of a sample that, as a whole, favours compounds with a hit. Of some 79,000 tested, about 15% had one in any assay. Calls of active or inactive are those of the source. Cut-off read from the data, not from the text of the source: active = growth inhibition above about 70%; inactive = the rest.

Assays:
[1] = NCI Yeast Anticancer Drug Screen. Data for the rad50 strain (AID 155);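 note: 0% = growth of vehicle-only cultures of the same strain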; settings: S. cerevisiae rad50 strain growth inhibition; at 50.0 µM; stronger effect = higher value
How it was run: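 Yeast carrying a defined DNA repair defect were exposed to test compounds, and growth was compared with vehicle-treated controls to give percent inhibition.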

[2] = NCI Yeast Anticancer Drug Screen. Data for the mec2-1 strain (AID 157); settings: S. cerevisiae mec2-1 strain, at 50.0 µM, stronger effect = higher value
How it was run: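 Readout is yeast growth inhibition, normalised to vehicle-treated controls, in the mec2-1 strain exposed to compound.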

[3] = NCI Yeast Anticancer Drug Screen. Data for the sgs1 mgt1 strain (AID 161);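 note: 0% = growth of cultures given vehicle only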; settings: S. cerevisiae sgs1 mgt1 strain, at 50.0 µM, stronger effect = higher value
How it was run: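 Compounds are added to genetically altered yeast, and growth is compared with cultures given vehicle alone to give percent inhibition.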

[4] = NCI Yeast Anticancer Drug Screen. Data for the cln2 rad14 strain (AID 165);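 note: 0% = growth equal to vehicle treated cultures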; settings: S. cerevisiae cln2 rad14 strain, at 50.0 µM, stronger effect = higher value
How it was run: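 Relative to vehicle controls, growth inhibition of compound-treated cln2 rad14 yeast was recorded.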

[5] = NCI Yeast Anticancer Drug Screen. Data for the bub3 strain (AID 167); settings: S. cerevisiae bub3 mutant strain, at 50.0 µM, stronger effect = higher value
How it was run: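 Compounds were applied to a genetically altered yeast strain carrying a cell-cycle control defect. Growth inhibition was scored against vehicle-treated controls.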

[6] = NCI Yeast Anticancer Drug Screen. Data for the mlh1 rad18 strain (AID 175); settings: S. cerevisiae mlh1 rad18 strain growth inhibition; at 50.0 µM; stronger effect = higher value
How it was run: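 Test agents were incubated with a yeast strain of defined genotype (DNA damage repair defect). Inhibition of growth was derived by comparison with vehicle-exposed cultures.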

Measured: growth inhibition

CCN(Cc1cc(Nc2ccnc3cc(Cl)ccc23)ccc1O)C(=O)N1CCN(C)CC1
inactive: [1] 10.7% | [2] 6.1% | [3] 20.5% | [4] 15.8% | [5] -7.55% | [6] 11.1%

N/C=N/O
inactive: [1] 19.9% | [2] 4.35% | [3] 16.6% | [4] 18.2% | [5] 18.8% | [6] 22.7%

COc1ccc(C2=C(Cl)c3cc(OC)c(OC)cc3C2Cl)cc1OC (stereo unspecified)
inactive: [1] 41.5% | [2] 18.6% | [3] 21.9% | [4] 26.9% | [5] -6.15% | [6] 17.4%

O/N=C1/CC2(N3CCOCC3)C3CC/C(=N\O)C2CC1(Cc1ccccc1)C3 (stereo unspecified)
inactive: [1] 2.75% | [2] 0.25% | [3] 17.1% | [4] 27.7% | [5] -11.2% | [6] -10%

CC(C)(Oc1ccc2c(=O)cc(-c3ccc(Cl)cc3)oc2c1)C(=O)Nc1c(Cl)cccc1Cl
inactive: [1] 16.4% | [2] -20.1% | [3] 6.45% | [4] -14.9% | [5] 2.75% | [6] 16.8%

CC(CO)(CO)CN1CCCCC1
inactive: [1] -2.25% | [2] 5.2% | [3] -1.85% | [4] -36.5% | [5] -12.4% | [6] 1.8%

NC1CSc2ccccc2NC1=O (stereo unspecified)
inactive: [1] 20.5% | [2] 31.9% | [3] 7.8% | [4] 9.8% | [5] 22.8% | [6] 33%

Cc1cc(C)c2nccc(/C=C/c3ccc(N(C)C)cc3)c2c1
inactive: [1] -15.3% | [2] 0.4% | [3] -15.5% | [4] -27.2% | [5] -19.4% | [6] -6.95%

COC1(C)COC(C)(OC)CO1 (stereo unspecified)
inactive: [1] 34.3% | [2] 20.9% | [3] 24.1% | [4] 13.6% | [5] 12.8% | [6] 18.6%

COc1cc2oc3c(C)c(=O)cc4oc(-c5ccccc5)cc(c2c2c1CCC(c1ccccc1)O2)c43 (stereo unspecified)
inactive: [1] -23.6% | [2] -5.9% | [3] -20.1% | [4] 4.35% | [5] -20.2% | [6] -0.7%

O=C(Nc1ccc2ccccc2c1)c1ccc(Cl)c(Cl)c1
inactive: [1] -5% | [2] 29.6% | [3] 24.9% | [4] -6.8% | [5] 18.9% | [6] 27.4%

CCCCCSCCC(=O)O
inactive: [1] 12.4% | [2] 11.7% | [3] 11.2% | [4] 4.25% | [5] -1.2% | [6] -6.35%

CC(=O)Nc1ccc(S(=O)(=O)NC2(C)C(=O)N(C)C(=O)N(C)C2=O)cc1
inactive: [1] 32.2% | [2] 15.2% | [3] 14.2% | [4] 17.5% | [5] 3.15% | [6] 27.7%

C[N+]1(C)CCCC1
inactive: [1] 24.5% | [2] 5.5% | [3] 24.2% | [4] 7.6% | [5] 35.5% | [6] 16.1%

Cc1cc(N(CCC#N)CCC#N)ccc1N=Nc1cc(Cl)ccc1Cl
inactive: [1] 18.8% | [2] 16.8% | [3] -8.55% | [4] 13.2% | [5] 42% | [6] 16.6%

CCOC(=O)C(=O)Nc1ccccc1
inactive: [1] 43.8% | [2] -1.4% | [3] 21% | [4] -21.1% | [5] -4.15% | [6] 18.8%

CS1(=O)=NC(=O)C(N2C(=O)c3ccccc3C2=O)CC1 (stereo unspecified)
inactive: [1] 0.6% | [2] 4.9% | [3] -0.95% | [4] -17.4% | [5] 13.2% | [6] 5.5%

Cc1cccc(-c2cc(=O)c3c(C)ccnc3[nH]2)c1
inactive: [1] 10.3% | [2] -1% | [3] -0.85% | [4] -4.5% | [5] -3.3% | [6] -12.9%

CC1c2[nH]c3ccccc3c2CC1C(=O)O (stereo unspecified)
inactive: [1] 10.3% | [2] 12.6% | [3] 5.25% | [4] -13.2% | [5] -9.8% | [6] -5.35%

CC(CN(C)C)Oc1ccc2c(c1)C(=O)C(C)C2 (stereo unspecified)
inactive: [1] -25.6% | [2] -5.25% | [3] 4.85% | [4] -28.9% | [5] 22.1% | [6] -22.6%

COC(=O)C(N)Cc1ccc(OC)cc1 (stereo unspecified)
inactive: [1] -4.95% | [2] -9.25% | [3] 8.1% | [4] -1.95% | [5] 7.6% | [6] 3.75%

COc1ccc2c(c1)CC/C2=N/O
inactive: [1] -10.7% | [2] 3.05% | [3] -4.5% | [4] -21.3% | [5] -22.8% | [6] 2.1%

C/C(CCn1[nH]c(=O)ccc1=O)=N\NC(=O)C(=O)NN
inactive: [1] -4.75% | [2] -18.4% | [3] -6.55% | [4] 2.55% | [5] 1.55% | [6] -8.2%

Cc1cc2oc(=O)[nH]c(=S)c2c(C)c1C
inactive: [1] -47.7% | [2] -19.2% | [3] -35.2% | [4] 2.45% | [5] -59.5% | [6] -36.6%

CCC1CCN(CC)CC1
inactive: [1] 3.1% | [2] -37.4% | [3] 3.2% | [4] 1.8% | [5] -19.6% | [6] -4.1%

OCCNCc1cccc(-c2ccccc2)c1O
inactive: [1] 24.6% | [2] 3% | [3] 15.9% | [4] -18.8% | [5] 8.2% | [6] 16.9%

CCCCCCCCCCCCc1c2ccccc2cc2ccccc12
inactive: [1] 3.55% | [2] -3.8% | [3] -4.7% | [4] -11.4% | [5] 25.1% | [6] 9.5%

CC(C)c1ccc(C(C)C)c(Cl)c1
inactive: [1] 43.7% | [2] 13.9% | [3] 16.4% | [4] 7.95% | [5] -12.6% | [6] 12.5%

CC(I)CNC1=NCC(=O)N1 (stereo unspecified)
inactive: [1] -8.6% | [2] 5.9% | [3] -9.9% | [4] -21.1% | [5] 13.1% | [6] 13%

COC(=O)C1OC(O[C@H]2CC[C@]3(C)[C@H]4CC=C5[C@@H]6CC(C)(C)CC[C@]6(C(=O)OC)[C@H](O)C[C@@]5(C)[C@]4(C)CC[C@H]3C2(C)C)C(O)C(O)C1O (stereo partly specified)
inactive: [1] 14.4% | [2] 37.6% | [3] 26.6% | [4] 26.4% | [5] 21.4% | [6] 33.4%

Cc1ccc([N+](=O)[O-])c(N)c1
inactive: [1] 40.5% | [2] 27.4% | [3] 26.1% | [4] 18.9% | [5] 4.65% | [6] 26.4%

O=[N+]([O-])c1cc(F)ccc1-c1ccc(F)cc1
inactive: [1] 2.35% | [2] -4.85% | [3] 0.7% | [4] -20.7% | [5] 2.8% | [6] 20.4%

CC(=O)/C(C)=C\C=C(\C)C(C)=O
inactive: [1] -7.2% | [2] -11.5% | [3] -16.2% | [4] -84.5% | [5] -0.45% | [6] -4.7%

CCOC(OCC)/C(C)=N/N(C)C
inactive: [1] 5.05% | [2] 8.95% | [3] -5.35% | [4] 7.3% | [5] -6.1% | [6] -2.5%

Nc1c(OCc2ccccc2)cccc1C(=O)O
inactive: [1] -7.1% | [2] -9.5% | [3] 10.9% | [4] -47.5% | [5] -40.5% | [6] -12.2%

O=C(COc1ccc(Cl)c(Cl)c1)NCc1cccc([N+](=O)[O-])c1
inactive: [1] 4.9% | [2] -15.8% | [3] -8.4% | [4] 2.2% | [5] 14.9% | [6] 34%

OCC(O)C(O)C(O)c1nn(-c2ccc(Cl)cc2)c2nc3cc(Cl)c(Cl)cc3nc12 (stereo unspecified)
inactive: [1] 1.85% | [2] -28.6% | [3] -33.9% | [4] 15.4% | [5] 4.4% | [6] 0.85%

NCCNC(=O)c1ccccc1
inactive: [1] -6.5% | [2] 1.8% | [3] 0.75% | [4] 17.3% | [5] -7.95% | [6] 4.65%

CCOC1OCCCC1C(OCC)C(C)C (stereo unspecified)
inactive: [1] 39% | [2] 14.7% | [3] 19.4% | [4] 9.35% | [5] -0.7% | [6] 12.4%

COc1cc(C2=N/C(=C\c3cc(Br)cc(Br)c3O)C(=O)O2)cc(OC)c1OC
active: [1] 83.2% | [2] 94.5% | [3] 88.2% | [4] 98.7% | [5] 98.5% | [6] 92.3%

NC(N)=NC(N)=Nc1c(F)c(F)c(F)c(F)c1F
inactive: [1] -17.4% | [2] -33.1% | [3] -11.8% | [4] -14.5% | [5] -3.6% | [6] -20.6%
